Measurements taken from PubChem BioAssay (Tox21).
Inconclusive results are not listed. Active and inactive are the calls of the source. Unless noted, the call rests on the fitted dose curve.

Tests used:
[1] = Nuclear factor erythroid 2-related factor 2/antioxidant responsive element (Nrf2/ARE) small molecule agonists: qHTS cell viability counter screen in human keratinocytes (AID 1919968; active means well fitted curve in the direction sought with a large enough effect in the repeat runs; an effect the other way counts as inactive or inconclusive; further: nearly all actives have a fitted effect of over 55% in size)
Summary of the method: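 Parallel cytotoxicity read: KeratinoSens HaCaT cells, compound treatment 23 h, viability by CellTiter-Fluor fluorescence 1 h post-reagent.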

[2] = Nuclear factor erythroid 2-related factor 2/antioxidant responsive element (Nrf2/ARE) small molecule agonists: luciferase reporter gene qHTS assay in human keratinocytes (AID 1919969); further: nearly all actives have a fitted effect of over 35% in size
[3] = target: Gonadotropin-releasing hormone receptor (Homo sapiens) (UniProt P30968); assay: Human gonadotropin-releasing hormone receptor (GnRHR) small molecule agonists, calcium flux assay in GnRHR-HEK293 cells (AID 1920063); further: nearly all actives have a fitted effect of over 35% in size
Summary of the method: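 Calcium flux, agonist mode, human GnRHR stably integrated in HEK293; dye 1 h at 37 C before compound; Ex/Em=480/540 kinetic read, 3 min; 15 concentrations, triplicate.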

[4] = target: KiSS-1 receptor (Homo sapiens) (UniProt Q969F8); assay: Human kisspeptin (KISS1R) small molecule agonists, calcium flux assay in KISS1R-HEK293 cells (AID 1920064; active means well fitted curve in the direction sought with a large enough effect in the repeat runs; an effect the other way counts as inactive or inconclusive)
Summary of the method: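 Triplicate 15-concentration series were applied to dye-loaded human KISS1R HEK293 cells, and agonist-evoked calcium fluorescence was captured for 3 min.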

[5] = G protein-coupled receptor (GPCR) small molecule agonists, calcium flux assay: HEK293 wild type cell line counter screen (AID 1920065)
Summary of the method: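 Non-specific calcium responders were flagged by adding DMSO-dissolved compounds to dye-loaded cells and reading 480/540 nm fluorescence each second for 3 min; ATP served as positive control.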

[6] = p53 small molecule agonists, cell-based qHTS assay with human liver microsomes: qHTS cell viability counter screen (AID 1963579); further: nearly all actives have a fitted effect of over 45% in size
Summary of the method: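 Tox21 library compounds, delivered from DMSO stocks, were tested on p53RE-bla cells together with 0.5 mg/mL human liver microsomes and 0.5 mg/mL NADPH (final) over 16 h at 37 C; CellTiter-Glo luminescence served as the cytotoxicity measure.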

[7] = p53 small molecule agonists, cell-based qHTS assay with rat liver microsomes: qHTS cell viability counter screen (AID 1963580); further: nearly all actives have a fitted effect of over 45% in size
Summary of the method: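 Cytotoxicity counter screen: intracellular ATP read by CellTiter-Glo luminescence in the p53 reporter wells. HCT-116 p53RE-bla cells were treated for 16 h at 37 C alongside rat liver microsomes and NADPH, each 0.5 mg/mL final.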

[8] = p53 small molecule agonists, cell-based qHTS assay: qHTS cell viability counter screen (AID 1963581); further: nearly all actives have a fitted effect of over 45% in size
Summary of the method: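 Multiplexed with the reporter read, a CellTiter-Glo step (30 min, room temperature) gauges ATP-based viability of HCT-116 p53RE-bla cells after 16 h compound incubation at 37 C.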

[9] = target: 5-hydroxytryptamine receptor 2A (Homo sapiens) (UniProt P28223); assay: 5-hydroxytryptamine receptor 2A (HTR2A) small molecule antagonists, cell-based qHTS assay (AID 1963586); further: nearly all actives have a fitted effect of over 45% in size
Summary of the method: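 CHO cells stably expressing human HTR2A were plated for 18 h at 37 C, then loaded with calcium dye for 1 h. Compounds were preincubated 5 min at room temperature before DOI (4 nM solution) was added. Kinetic fluorescence was read for 3 min.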

[10] = target: 5-hydroxytryptamine receptor 2A (Homo sapiens) (UniProt P28223); assay: 5-hydroxytryptamine receptor 2A (HTR2A) small molecule agonists, cell-based qHTS assay (AID 1963587); further: nearly all actives have a fitted effect of over 30% in size
Summary of the method: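 Kinetic calcium-flux fluorescence (2 min, 1 sec intervals) after compound addition in agonist mode. HTR2A-CHO cells were cultured 18 h, then dye-loaded 1 h at 37 C.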

[11] = target: Muscarinic acetylcholine receptor M1 (Homo sapiens) (UniProt P11229); assay: Cholinergic receptor muscarinic 1 (CHRM1) small molecule antagonists, cell-based qHTS assay (AID 1963588); further: nearly all actives have a fitted effect of over 40% in size
Summary of the method: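 Compounds were tested at 15 concentrations in three independent runs. Dye-loaded CHRM1-CHO cells were exposed 5 min at room temperature before stimulation by acetylcholine added at 50nM. Intracellular calcium was read kinetically on FDSS for 3 min.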

[12] = target: Muscarinic acetylcholine receptor M1 (Homo sapiens) (UniProt P11229); assay: Cholinergic receptor muscarinic 1 (CHRM1) small molecule agonists, cell-based qHTS assay (AID 1963589); further: nearly all actives have a fitted effect of over 35% in size
Summary of the method: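 qHTS, 15-point titration, 3 independent runs: compounds pin-transferred onto dye-loaded CHRM1-CHO cells (human M1), calcium fluorescence followed every second to detect agonism.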

[13] = cAMP Responsive Elements (CRE) small molecule agonists, cell-based qHTS assay (AID 1963590)
Summary of the method: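 Quantitative HTS for CRE agonists: HEK 293T CRE-bla cells, overnight plating, 3 h compound incubation at 37 C/5% CO2, then 2 h room-temperature LiveBLAzer B/G FRET substrate loading.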

[14] = cAMP Responsive Elements (CRE) small molecule antagonists, cell-based qHTS assay (AID 1963591; active means well fitted inhibition curve with a large enough effect in the signal ratio in the repeat runs, not every such curve was filed as active; the % refers to the signal ratio)
Summary of the method: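 Fluorescence intensity from cleaved LiveBLAzer B/G substrate (2 h, room temperature) quantified CRE-bla activity in HEK 293T cells exposed 3 h to compound with 0.25 uM final NKH477.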

[15] = target: Beta-2 adrenergic receptor (Homo sapiens) (UniProt P07550); assay: Adrenergic beta2 receptor (ADRB2) small molecule antagonists, cell-based qHTS assay (AID 1963592); further: series mostly up to about 92 µM; nearly all actives have a fitted effect of over 50% in size
Summary of the method: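 Assay format: CHO-ADRB2 cells, 18-20hr seeding at 37C/5% CO2, then compound plus 1nM isoproterenol agonist mix for 0.5hr RT. Homogeneous time-resolved fluorescence cAMP detection after 1hr, expressed as 665/615 nm ratio.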

[16] = target: D(2) dopamine receptor (Homo sapiens) (UniProt P14416); assay: Dopamine D2 receptor (DRD2) small molecule agonists, cell-based qHTS assay (AID 1963594); further: nearly all actives have a fitted effect of over 35% in size
Summary of the method: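 cAMP accumulation in DRD2-HEK293 cells measured by HTRF after 1 h detection; compounds added 10 min before NKH477 (200nM […]) forskolin-analogue stimulation, 30 min at room temperature, with Ro20-1724 present at 0.1 mM final.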

[17] = target: D(2) dopamine receptor (Homo sapiens) (UniProt P14416); assay: Dopamine D2 receptor (DRD2) small molecule antagonists, cell-based qHTS assay (AID 1963595; active means well fitted inhibition curve with a large enough effect in the signal ratio in the repeat runs, with a control signal flat; the % refers to the signal ratio)
Summary of the method: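 HEK293 cells stably expressing DRD2 were preincubated with 0.1 mM Ro20-1724, then with compound for 10 min at room temperature. Cells were stimulated with 200 nM NKH477 plus 12 nM quinpirole for 30 min, and cAMP was read by HTRF.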

[18] = target: Beta-2 adrenergic receptor (Homo sapiens) (UniProt P07550); assay: Adrenergic beta2 receptor (ADRB2) small molecule agonists, cell-based qHTS assay (AID 1963593);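 further: CHO cells stably overexpressing human ADRB2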
Summary of the method: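 CHO cells stably over-expressing ADRB2 were plated overnight at 37C, then dosed with compounds plus a stimulation mix containing 100uM IBMX and 25uM Ro-20-1724 for 0.5hr at room temperature. cAMP was measured by HTRF competition, 1hr.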

Measured: Potency

Chain of Muscarinic acetylcholine receptor M1 (Homo sapiens) (P11229 whole entry, looked up): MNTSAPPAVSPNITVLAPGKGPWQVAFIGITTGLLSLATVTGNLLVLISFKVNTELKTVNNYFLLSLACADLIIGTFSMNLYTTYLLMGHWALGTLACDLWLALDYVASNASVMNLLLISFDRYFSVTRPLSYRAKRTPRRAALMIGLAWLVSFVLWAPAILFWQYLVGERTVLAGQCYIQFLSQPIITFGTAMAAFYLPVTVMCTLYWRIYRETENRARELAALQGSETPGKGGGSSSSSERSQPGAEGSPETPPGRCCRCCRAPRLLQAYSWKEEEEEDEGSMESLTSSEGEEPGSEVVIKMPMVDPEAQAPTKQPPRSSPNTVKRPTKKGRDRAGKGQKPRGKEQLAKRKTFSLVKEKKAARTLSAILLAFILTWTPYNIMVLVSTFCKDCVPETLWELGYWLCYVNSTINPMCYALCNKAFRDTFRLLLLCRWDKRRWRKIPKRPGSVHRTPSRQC
Chain of 5-hydroxytryptamine receptor 2A (Homo sapiens) (P28223 whole entry, looked up): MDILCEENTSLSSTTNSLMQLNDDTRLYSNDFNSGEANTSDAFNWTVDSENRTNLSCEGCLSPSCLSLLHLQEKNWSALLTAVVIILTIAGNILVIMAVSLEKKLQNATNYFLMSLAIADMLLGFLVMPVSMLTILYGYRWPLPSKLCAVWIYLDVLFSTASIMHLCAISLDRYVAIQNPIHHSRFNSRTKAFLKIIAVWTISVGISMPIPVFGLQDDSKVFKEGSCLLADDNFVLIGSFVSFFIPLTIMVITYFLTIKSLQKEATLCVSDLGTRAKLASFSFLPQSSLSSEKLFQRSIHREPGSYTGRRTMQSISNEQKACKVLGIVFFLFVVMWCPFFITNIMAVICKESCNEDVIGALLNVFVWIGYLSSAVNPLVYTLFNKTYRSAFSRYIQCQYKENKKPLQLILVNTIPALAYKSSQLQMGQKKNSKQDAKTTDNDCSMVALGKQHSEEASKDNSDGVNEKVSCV
Chain of D(2) dopamine receptor (Homo sapiens) (P14416 whole entry, looked up): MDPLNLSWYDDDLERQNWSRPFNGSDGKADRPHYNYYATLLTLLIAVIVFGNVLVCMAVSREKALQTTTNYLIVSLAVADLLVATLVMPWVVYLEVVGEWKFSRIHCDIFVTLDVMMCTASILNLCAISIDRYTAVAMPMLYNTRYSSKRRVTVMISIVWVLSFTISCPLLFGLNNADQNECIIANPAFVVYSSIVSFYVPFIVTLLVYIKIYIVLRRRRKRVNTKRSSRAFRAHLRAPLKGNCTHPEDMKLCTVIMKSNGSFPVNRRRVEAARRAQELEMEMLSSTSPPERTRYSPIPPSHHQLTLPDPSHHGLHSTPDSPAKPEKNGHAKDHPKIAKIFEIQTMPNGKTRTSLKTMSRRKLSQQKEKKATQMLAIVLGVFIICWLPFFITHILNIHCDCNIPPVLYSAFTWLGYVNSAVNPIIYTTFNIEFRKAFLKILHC
Chain of Beta-2 adrenergic receptor (Homo sapiens) (P07550 whole entry, looked up): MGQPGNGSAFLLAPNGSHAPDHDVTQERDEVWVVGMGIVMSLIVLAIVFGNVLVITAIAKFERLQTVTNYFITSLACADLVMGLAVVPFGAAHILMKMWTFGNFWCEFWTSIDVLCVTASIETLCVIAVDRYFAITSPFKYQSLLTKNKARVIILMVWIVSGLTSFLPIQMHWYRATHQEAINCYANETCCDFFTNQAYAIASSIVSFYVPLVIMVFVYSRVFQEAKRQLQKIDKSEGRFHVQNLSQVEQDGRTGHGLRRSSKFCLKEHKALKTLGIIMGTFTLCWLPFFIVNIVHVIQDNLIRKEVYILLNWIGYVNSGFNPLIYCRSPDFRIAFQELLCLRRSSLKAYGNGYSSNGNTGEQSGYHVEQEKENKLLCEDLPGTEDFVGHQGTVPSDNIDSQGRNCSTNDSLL
Chain of Gonadotropin-releasing hormone receptor (Homo sapiens) (P30968 whole entry, looked up): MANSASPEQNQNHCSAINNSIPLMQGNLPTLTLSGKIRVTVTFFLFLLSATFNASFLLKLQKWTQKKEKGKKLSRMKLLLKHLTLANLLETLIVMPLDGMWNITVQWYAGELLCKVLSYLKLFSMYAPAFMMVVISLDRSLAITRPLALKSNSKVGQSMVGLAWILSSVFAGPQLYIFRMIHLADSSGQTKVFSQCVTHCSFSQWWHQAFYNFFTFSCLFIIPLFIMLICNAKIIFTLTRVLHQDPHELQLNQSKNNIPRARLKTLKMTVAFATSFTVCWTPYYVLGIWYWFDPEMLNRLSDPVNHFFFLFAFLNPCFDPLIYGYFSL
Chain of KiSS-1 receptor (Homo sapiens) (Q969F8 whole entry, looked up): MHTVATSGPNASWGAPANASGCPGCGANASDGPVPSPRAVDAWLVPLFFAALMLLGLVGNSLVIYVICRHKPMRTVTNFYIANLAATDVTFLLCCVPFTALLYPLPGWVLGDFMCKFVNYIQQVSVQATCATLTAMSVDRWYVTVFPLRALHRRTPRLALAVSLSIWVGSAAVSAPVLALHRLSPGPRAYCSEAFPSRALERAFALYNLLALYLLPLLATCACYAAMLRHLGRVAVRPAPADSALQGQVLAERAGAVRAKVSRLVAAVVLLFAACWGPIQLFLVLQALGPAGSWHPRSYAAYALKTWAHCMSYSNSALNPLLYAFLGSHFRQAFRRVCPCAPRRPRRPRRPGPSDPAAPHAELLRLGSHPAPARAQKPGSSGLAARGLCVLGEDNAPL

O=C(O)/C=C(\CC(=O)O)C(=O)O
not listed: [18]
inactive: all other assays above

C=C(C)C(=O)OCC
not listed: [18]
inactive: all other assays above

Cc1ccc(C)c([N+](=O)[O-])c1
not listed: [18]
inactive: all other assays above

COCc1nnc(-c2ccc[n+]([O-])c2)n1-c1c(Cl)c(Cl)cc2[nH]c(=O)c(=O)[nH]c12
not listed: [15]
inactive: all other assays above

CCCCCCCCCCCCCC(=O)OC
not listed: [16] | [18]
inactive: all other assays above

COC1CCC=CO1 (configuration not stated)
not listed: [16] | [18]
inactive: all other assays above

Cc1ccc(Nc2c(F)cccc2Cl)c(CC(=O)O)c1
not listed: [18]
inactive: all other assays above
